Assay results: PubChem BioAssay AID1159580 (chemical genetic matrix, 2015)
The campaign covered roughly 5,500 compounds. About 2,000 (36%) were called active. Another 18% or so got no clear call; they are omitted. No stated cut-off is given here; in the data, active means normalized growth mostly below about 0.91 (no sharp cut-off); inconclusive means no clear call, values can overlap the other calls; inactive means mostly above about 0.92. The list shows a part of the results.

Assay: chemical genetic growth profiling, strain panel (AID 1159580);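 further: tested at 20 µM; growth read once vehicle control cultures reached saturation at 30 °C; 1 = growth at the plate median or of vehicle wells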
Conditions: growth OD

Measured: normalized growth

CC(C)c1c(O)c(-c2cc3c(c(C(C)C)c2O)CCC2C(C)(C)CCC[C@]32C)cc2c1CCC1C(C)(C)CCC[C@]21C (some centres not stated)
inactive: S. cerevisiae deletion strains, locus YJR075W, strain HOC1, stronger effect = lower value 1.01 | S. cerevisiae deletion strains, locus YKL009W, strain mrt4, stronger effect = lower value 1.06 | S. cerevisiae deletion strains, locus YKL068W, stronger effect = lower value 1.01 | S. cerevisiae deletion strains, locus YKL085W, strain MDH1 (second series), stronger effect = lower value 1.07 | S. cerevisiae deletion strains, locus YKL085W, strain MDH1, stronger effect = lower value 1.07 | S. cerevisiae deletion strains, locus YKL160W, strain elf1, stronger effect = lower value 0.984 | S. cerevisiae deletion strains, locus YKL190W, strain CNB1, stronger effect = lower value 1.01 | S. cerevisiae deletion strains, locus YKR001C, strain vps1, stronger effect = lower value 1.03 | S. cerevisiae deletion strains, locus YKR026C, strain gcn3, stronger effect = lower value 0.993 | S. cerevisiae deletion strains, locus YKR091W, strain srl3, stronger effect = lower value 0.971 | S. cerevisiae deletion strains, locus YLL001W, strain dnm1, stronger effect = lower value 1.01 | S. cerevisiae deletion strains, locus YLL026W, stronger effect = lower value 0.997 | S. cerevisiae deletion strains, locus YLL041C, strain sdh2, stronger effect = lower value 1.02 | S. cerevisiae deletion strains, locus YLR027C, strain aat2, stronger effect = lower value 0.983 | S. cerevisiae deletion strains, locus YLR039C, strain RIC1, stronger effect = lower value 1.07 | S. cerevisiae deletion strains, locus YLR058C, strain SHM2, stronger effect = lower value 1.02 | S. cerevisiae deletion strains, locus YLR102C, strain apc9, stronger effect = lower value 1.02 | S. cerevisiae deletion strains, locus YLR113W, strain HOG1, stronger effect = lower value 0.996 | S. cerevisiae deletion strains, locus YLR221C, strain rsa3, stronger effect = lower value 1.02 | S. cerevisiae deletion strains, locus YLR258W, strain gsy2, stronger effect = lower value 0.974 | S. cerevisiae deletion strains, locus YLR262C, strain YPT6 (second series), stronger effect = lower value 0.987 | S. cerevisiae deletion strains, locus YLR262C, strain YPT6, stronger effect = lower value 1.05 | S. cerevisiae deletion strains, locus YLR268W, strain sec22, stronger effect = lower value 1.01 | S. cerevisiae deletion strains, locus YLR320W, strain mms22, stronger effect = lower value 1.02 | S. cerevisiae deletion strains, locus YLR330W, strain CHS5, stronger effect = lower value 1.01 | S. cerevisiae deletion strains, locus YLR342W, strain FKS1 (second series), stronger effect = lower value 1.04 | S. cerevisiae deletion strains, locus YLR342W, strain FKS1, stronger effect = lower value 0.99 | S. cerevisiae deletion strains, locus YLR357W, strain rsc2, stronger effect = lower value 0.976 | S. cerevisiae deletion strains, locus YLR370C, strain arc18, stronger effect = lower value 0.982 | S. cerevisiae deletion strains, locus YLR371W, strain rom2, stronger effect = lower value 1.02 | S. cerevisiae deletion strains, locus YLR384C, strain iki3, stronger effect = lower value 0.972 | S. cerevisiae deletion strains, locus YLR418C, strain cdc73, stronger effect = lower value 1.01 | S. cerevisiae deletion strains, locus YML016C, strain PPZ1, stronger effect = lower value 1.02 | S. cerevisiae deletion strains, locus YML032C, strain rad52, stronger effect = lower value 1.03 | S. cerevisiae deletion strains, locus YML120C, strain ndi1, stronger effect = lower value 1 | S. cerevisiae deletion strains, locus YML124C, strain tub3, stronger effect = lower value 1.01 | S. cerevisiae deletion strains, locus YMR058W, strain fet3, stronger effect = lower value 0.982 | S. cerevisiae deletion strains, locus YMR078C, strain ctf18, stronger effect = lower value 1.01 | S. cerevisiae deletion strains, locus YMR125W, strain sto1, stronger effect = lower value 0.968 | S. cerevisiae deletion strains, locus YMR129W, stronger effect = lower value 0.98 | S. cerevisiae deletion strains, locus YMR205C, strain PFK2, stronger effect = lower value 0.973 | S. cerevisiae deletion strains, locus YMR223W, strain ubp8, stronger effect = lower value 1.03 | S. cerevisiae deletion strains, locus YMR231W, strain pep5, stronger effect = lower value 1.04 | S. cerevisiae deletion strains, locus YMR263W, strain SAP30, stronger effect = lower value 1.02 | S. cerevisiae deletion strains, locus YMR307W, strain GAS1, stronger effect = lower value 1.03 | S. cerevisiae deletion strains, locus YNL067W, strain RPL9B, stronger effect = lower value 1.02 | S. cerevisiae deletion strains, locus YNL071W, strain lat1, stronger effect = lower value 0.995 | S. cerevisiae deletion strains, locus YNL128W, strain TEP1, stronger effect = lower value 1.01 | S. cerevisiae deletion strains, locus YNL153C, strain GIM3, stronger effect = lower value 0.998 | S. cerevisiae deletion strains, locus YNL183C, strain NPR1, stronger effect = lower value 0.946 | S. cerevisiae deletion strains, locus YNL209W, strain ssb2, stronger effect = lower value 0.986 | S. cerevisiae deletion strains, locus YNL233W, strain BNI4, stronger effect = lower value 0.999 | S. cerevisiae deletion strains, locus YNL248C, strain rpa49, stronger effect = lower value 0.953 | S. cerevisiae deletion strains, locus YNL250W, strain rad50, stronger effect = lower value 1.02 | S. cerevisiae deletion strains, locus YNL271C, strain bni1, stronger effect = lower value 1.03 | S. cerevisiae deletion strains, locus YNL298W, strain CLA4, stronger effect = lower value 1.03 | S. cerevisiae deletion strains, locus YNL307C, strain MCK1, stronger effect = lower value 1.04 | S. cerevisiae deletion strains, locus YNL322C, strain KRE1 (second series), stronger effect = lower value 0.963 | S. cerevisiae deletion strains, locus YNL322C, strain KRE1, stronger effect = lower value 1.02 | S. cerevisiae deletion strains, locus YNR049C, strain mso1, stronger effect = lower value 0.963 | S. cerevisiae deletion strains, locus YNR052C, strain pop2, stronger effect = lower value 1.02 | S. cerevisiae deletion strains, locus YOL006C, strain TOP1, stronger effect = lower value 1.06 | S. cerevisiae deletion strains, locus YOL012C, strain htz1 0.995 | S. cerevisiae deletion strains, locus YOL147C, strain pex11, stronger effect = lower value 1.01 | S. cerevisiae deletion strains, locus YOR001W, strain rrp6, stronger effect = lower value 1.02 | S. cerevisiae deletion strains, locus YOR061W, strain CKA2, stronger effect = lower value 1.02 | S. cerevisiae deletion strains, locus YOR069W, strain VPS5, stronger effect = lower value 1.01 | S. cerevisiae deletion strains, locus YOR070C, strain gyp1, stronger effect = lower value 0.989 | S. cerevisiae deletion strains, locus YOR080W, strain dia2, stronger effect = lower value 0.953 | S. cerevisiae deletion strains, locus YOR083W, strain WHI5, stronger effect = lower value 0.997 | S. cerevisiae deletion strains, locus YOR106W, strain vam3, stronger effect = lower value 0.985 | S. cerevisiae deletion strains, locus YOR136W, strain idh2, stronger effect = lower value 1.01 | S. cerevisiae deletion strains, locus YOR144C, strain elg1, stronger effect = lower value 1.01 | S. cerevisiae deletion strains, locus YOR184W, strain ser1, stronger effect = lower value 1.04 | S. cerevisiae deletion strains, locus YOR231W, strain MKK1, stronger effect = lower value 0.958 | S. cerevisiae deletion strains, locus YOR265W, strain rbl2, stronger effect = lower value 1 | S. cerevisiae deletion strains, locus YOR270C, strain vph1, stronger effect = lower value 1 | S. cerevisiae deletion strains, locus YOR290C, strain snf2, stronger effect = lower value 0.957 | S. cerevisiae deletion strains, locus YOR316C, strain cot1, stronger effect = lower value 1.02 | S. cerevisiae deletion strains, locus YPL051W, strain arl3, stronger effect = lower value 0.999 | S. cerevisiae deletion strains, locus YPL055C, strain LGE1, stronger effect = lower value 1.02 | S. cerevisiae deletion strains, locus YPL078C, strain atp4, stronger effect = lower value 0.986 | S. cerevisiae deletion strains, locus YPL106C, strain sse1, stronger effect = lower value 0.948 | S. cerevisiae deletion strains, locus YPL240C, strain hsp82, stronger effect = lower value 0.996 | S. cerevisiae deletion strains, locus YPL241C, strain CIN2, stronger effect = lower value 1.02 | S. cerevisiae deletion strains, locus YPL256C, strain CLN2, stronger effect = lower value 0.949 | S. cerevisiae deletion strains, locus YPR119W, strain clb2, stronger effect = lower value 1.01 | S. cerevisiae deletion strains, locus YPR141C, strain kar3, stronger effect = lower value 1.02 | S. cerevisiae deletion strains, locus YPR163C, strain tif3, stronger effect = lower value 1.01 | S. cerevisiae deletion strains, locus YPR167C, strain met16, stronger effect = lower value 1.02 | S. cerevisiae deletion strains, strain wtn01, stronger effect = lower value 1.02 | S. cerevisiae strains, strain wild type, stronger effect = lower value 1.02
